# Test results as given in the supplement of paper PMC6555819.
# What was measured:
# Assay in all cases: PBM binding z-score (relative to random genomic background probes); higher = stronger binding; sequences stand for … in GC…GCGATTGACAGCGTAGAATGAAGG
# [1] = tested on: RARb homodimer (NR concentration 270 nM)
# Procedure, shortened: (§1)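 Each nuclear receptor dimer, without ligand, was incubated for 1 h on custom Agilent 4×180K protein-binding microarrays. Binding was detected with antibodies against each partner (one per run), and scanned fluorescence was regression-normalized. The binding z-scores are referenced to random human genomic background probes.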
# [2] = tested on: RARg:RXRa (NR concentration 270 nM, RXRa partner concentration 90 nM)
# Procedure, shortened: as §1
# [3] = tested on: RARg homodimer (NR concentration 270 nM)
# Procedure, shortened: as §1
# [4] = tested on: RXRa DBDmut IVT, anti-RXR (DBD mutation: RXRa K156A/R161A, NR concentration 90 nM)
# Procedure, shortened: as §1
# [5] = tested on: RXRa homodimer (NR concentration 180 nM)
# Procedure, shortened: as §1
# [6] = tested on: THRa:RXRa (NR concentration 90 nM, RXRa partner concentration 90 nM)
# Procedure, shortened: as §1
# [7] = tested on: THRa homodimer (NR concentration 90 nM)
# Procedure, shortened: as §1
# [8] = tested on: VDR homodimer (NR concentration 270 nM)
# Procedure, shortened: as §1
Sequence,PBM binding z-score [1],PBM binding z-score [2],PBM binding z-score [3],PBM binding z-score [4],PBM binding z-score [5],PBM binding z-score [6],PBM binding z-score [7],PBM binding z-score [8]
CTCGAAAGGTCGGTTGAGGCGAGTATACGGATAA,1.33,2.36,2.23,0.644,1.72,4.02,-0.501,-0.121
TCTTGTAGATTAATAGAGGTTAAGAAAGTGCGCT,1.51,0.95,0.856,1.23,1.66,1.81,-0.0934,0.699
CCGACTGGGGCGTAAGGTTACCATAAGCCAGCCC,1.23,0.788,0.295,-0.36,0.979,1.92,0.973,-0.426
AGAATGAGGTTACCAACGATCAGGGAAACGCTTG,0.885,1.97,1.6,1.08,2.45,2.75,0.794,0.331
GGAACGAGGGCAAAGTTGGTAGCATCTGTCGACG,1.14,1.46,1.52,2.47,1.14,1.09,-0.0808,1.46
CTACCAACGTGAACAAGGTCGTTGATTACTATTC,1.42,0.533,0.432,1.53,0.896,1.82,1.41,1.88
CCGACTGGGGCAGAAAGATTACCATACCATCCGG,-0.533,-0.183,0.217,-0.916,0.0291,-0.794,-0.569,-0.722
ACTAGCAGGGCAAGTTTGGGTCACTCAAACAAAG,2.59,3.35,2.64,0.437,1.38,3.17,1.08,0.258
CGTCCAAGGTCAAAGGCCAGTGAAGAGATGACGG,4.03,6.17,6.72,3.33,6.48,3.82,1.82,3.32
CATACTAGGTCACGAAAGGTCAAAGTCGAATGAC,5.99,7.94,8.68,2.83,8.69,5.16,2.91,4.71
TCGAGTAGGTTAGTCGGGGCATCCAGCCAACATA,0.213,0.0156,-0.131,-0.109,0.28,1.05,-0.433,-0.177
GCTTGTAGATCAAGGTTAACAAAGACTAAGCTAA,0.609,0.795,0.37,0.051,1.05,1.49,-0.000318,-0.118
TAGCCTAGGTCATGGGCCAGGATACCACGCGAAC,2.85,4.26,4.49,-0.534,3.86,3.22,1.33,0.424
GCTCGTAGATCAAGGTTAAGAAAGACTAAGCTAA,-0.0448,0.0431,-0.0396,-0.285,0.709,0.978,-0.631,-0.34
CAAACTTGGTCACAGAGGTCAAAGTCCGTGCGTA,4.73,5.89,5.25,2.34,6.56,3.98,1.36,4.8
TCTATTAGGTGATTAGGGCAACCGAAACAGCGGA,1.1,1.09,1.02,0.665,0.927,1.24,0.68,0.277
AGTCAAAGTTCAGGACGAGGTAACGCAAAGCACG,3.22,4.76,4.54,2.81,3.06,3.75,1.73,1.73
ACTCGGAGGACAAAGGTCCGAGCTACGCCAGTGA,0.57,0.663,0.927,0.364,0.0174,0.646,-0.259,-0.261
AGAATGAGGGCACGCTGAGTTGATAGCAGAGTAG,1.3,2.28,2.15,2.2,1.7,2.53,0.735,2.08
AATACAGGGTCACTAGGCCAGAGGAGGTACGAAT,3.25,5.14,5.04,2.54,5.66,3.34,1.54,2.73
ACTAGTTGGTCAGCTGCGGTCACACACAATTCGG,2.82,1.23,1.87,0.356,0.636,2.65,0.969,0.532
CCTACAGGGCCAAAAAGGTCATTGATGCCGATAA,4.52,4.75,4.56,1.26,5.08,3.21,0.419,3.43
ACTTGCGGGTCAACGAGGTTATAGCACGCGTATA,3.37,5.21,4.88,2.41,5.33,3.81,1.31,3.69
ATATGTAGGTTAGCTGGGATCATTCAGACTAGGC,0.428,0.559,0.765,0.0124,0.95,1.95,-0.1,0.36
TCTGCTAGGTCAGTTGGTCAGCTAACGAGCTGCC,2.55,2.58,3.5,0.411,1.02,1.36,-0.176,-0.401
ACTAGTTGGTCAGCTGAGTTCACACACAATTCGG,2.53,1.78,2.11,2.27,1.64,3.33,1.05,6.71
ATCGAAAGGTCGACGAGGTGAGTATACACCGTTT,3.04,4.03,3.9,1.38,4.46,3.84,0.669,0.929
ACAGACCGGTGATGAAGGTAACTCAGGCTATCAT,-0.0627,-0.0765,0.11,-0.318,-0.04,0.648,-0.0295,-0.605
